Results filed as inconclusive are left out. A call without a number means that no potency is given here. Active and inactive are the calls of the source. Calls follow the shape of the full dose curve.
Experiment: qHTS assay to identify small molecule agonists of the AP-1 signaling pathway - cell viability counter screen (AID 1159525); also: nearly all actives have a fitted effect of over 55% in size
Settings: ME-180 (cervical carcinoma) AP-1-bla cells viability, ATP luminescence, 5 h; series mostly up to 76.8 µM
Source text: National Center for Advancing Translational Sciences [NCATS]
NIH Chemical Genomics Center [NCGC]
U.S. Environmental Protection Agency [EPA]
National Institutes of Environmental Health Sciences [NIEHS]
National Toxicology Program [NTP]
U.S. Food and Drug Administration [FDA]
Activator protein-1 (AP-1), a transcription factor, plays an important role in tumor genesis by regulating genes involved in cell proliferation, differentiation, apoptosis, and angiogenesis. AP-1 activity is induced by a complex network of signaling pathways that involves extracellular signals, such as growth factors. The AP-1 protein complex formed from c-Fos and c-Jun binding to the AP-1 response element results in transcriptional activation of genes containing such elements within their promoter.
Low molecular weight molecules have been discovered and developed to modulate various components of these signaling pathways, for example, MAP kinase inhibitors. However, many points of pathway modulation remain untested due to the lack of chemical probes making this signaling locus of general interest.
Using a beta-lactamase reporter-gene under control of the AP-1 response element, a cell-based assay [CellSensor(TM) AP-1-bla ME-180 developed by Invitrogen Corp.] was used to measure EGF-induced signaling. The Tox21 10K library compounds were measured for their ability to positively modulate the action of EC50 EGF on reporter gene activity. Compounds were screened in a 15-pt titration series in 1536-well format. The cytotoxicity of the Tox21 compound library against this cell line was tested in parallel by measuring the intra cellular ATP content in the same wells.
Tox21 Assay Protocol Summary:
2500 cells/5uL in Opti-MEM medium containing 0.5% dialyzed FBS, 0.1 mM NEAA, 1 mM sodium pyruvate and 10 mM HEPES was dispensed into 1536-well black wall/clear bottom plates using a Multidrop dispenser and cells were cultured at 37 degrees Celsius overnight. Next day 23 nL of compounds dissolved in DMSO, positive controls or DMSO were delivered to each well using a pin tool. The plates were incubated at 37 degrees Celsius for 5 hours. 1 uL of LiveBLAzerTM B/G FRET substrate (Solution A+B+C+D) was added to each well using a Flying Reagent Dispenser. After incubated at room temperature for 2.5 hours the plates were measured on an EnVision plate reader at Excitation 405nm, Emission1=460nm and Emission 2=530nm. The %Activity was determined from the ratio of 460nm/530nm.
After the plates were read for Beta-Lactamase assay on Envision; 3 ul Cell Titer Glo (Promega) was added to measure the cytotoxicity and the plates were then incubated at RT in dark for 30 min. The luminescence was read on ViewLux (Perkin Elmer, Shelton, CT) using 6 sec exposure. ViewLux data was expressed as relative luminescence units.
For primary data analysis, raw plate reads for each titration point were first normalized relative to […] EGF control (100%) and DMSO only wells (basal, 0%).
For primary data analysis for viability assay, raw plate reads for each titration point were first normalized Tetra n-octyl ammonium bromide control (-100%) and DMSO (control, 100%).

Row | Compound | Potency
1 | ClCC(Cl)(Cl)Cl | inactive
2 | CSc1nc(N=[N+]=[N-])nc(NC(C)C)n1 | inactive
3 | CC(CC(C#N)(c1ccccc1)c1ccccc1)N(C)C (stereo not given) | inactive
4 | CCC1(c2ccccc2)C(=O)N=C(O)NC1=O (stereo not given) | inactive
5 | O=C(O)C(Br)CBr (stereo not given) | inactive
6 | COP(=S)(OC)Oc1c(Cl)cc(C)cc1Cl | inactive
7 | CN1CCC(O)(c2ccc(F)cc2)C(C(=O)c2ccc(F)cc2)C1 (stereo not given) | inactive
8 | CC(C(O)c1ccccc1)N(C)C/C=C/c1ccccc1 (stereo not given) | inactive
9 | N#CCNCC#N | inactive
10 | CCCSP(=O)(OCC)Oc1ccc(Br)cc1Cl (stereo not given) | inactive
11 | O=C(O)c1ccc2[nH]cc(CCCCN3CC=C(c4ccccc4)CC3)c2c1 | inactive
12 | CCN(Cc1ccc(Cl)nc1)/C(=C/[N+](=O)[O-])NC | inactive
13 | CC(C)CP(=S)(S)CC(C)C | inactive
14 | CC1CCC(=O)O1 (stereo not given) | inactive
15 | CC1CCCCC1NC(=O)Nc1ccccc1 (stereo not given) | inactive
16 | O=CNC(N1CCN(C(NC=O)C(Cl)(Cl)Cl)CC1)C(Cl)(Cl)Cl (stereo not given) | inactive
17 | C#CCN1C(=O)COc2cc(F)c(N3C(=O)C4=C(CCCC4)C3=O)cc21 | inactive
18 | CSc1ccc(C(=O)C(C)(C)N2CCOCC2)cc1 | inactive
19 | COC(C)(C)C | inactive
20 | CC(C1CC1)C(O)(Cn1cncn1)c1ccc(Cl)cc1 (stereo not given) | inactive

Row | Compound | Potency
21 | CNC(=O)O/N=C(\C)SC | inactive
22 | COCC(=O)N(c1c(C)cccc1C)N1CCOC1=O | inactive
23 | CCCCc1c(C)nc(NCC)[nH]c1=O | inactive
24 | CCSC(=O)N(CC)C1CCCCC1 | inactive
25 | CC1(C)CON(Cc2ccccc2Cl)C1=O | inactive
26 | c1cc[c]([Hg][c]2ccccc2)cc1 | inactive
27 | Cc1coc2c1CCC(C)C2 (stereo not given) | inactive
28 | O=C(NCO)NCO | inactive
29 | CC(COc1ccc(Oc2ccccc2)cc1)Oc1ccccn1 (stereo not given) | inactive
30 | CC(C)COP(=O)(OCC(C)C)OCC(C)C | inactive
31 | OCCBr | inactive
32 | CC1CN1P(=O)(N1CC1C)N1CC1C (stereo not given) | inactive
33 | Cc1ncsc1CCCl | inactive
34 | Clc1cccc(N2CCNCC2)c1 | inactive
35 | CN1CCC(N(Cc2ccccc2)c2ccccc2)CC1 | inactive
36 | CNNC | inactive
37 | C(CCOCC1CO1)COCC1CO1 (stereo not given) | inactive
38 | C[C@]1(O)CC[C@H]2[C@@H]3CCC4=CC(=O)CC[C@]4(C)[C@@]3(F)[C@@H](O)C[C@@]21C | inactive
39 | Cc1cc(C)c(C(=O)P(=O)(C(=O)c2c(C)cc(C)cc2C)c2ccccc2)c(C)c1 | inactive
40 | CCC(=O)c1ccccc1 | inactive
